Test systems include HT29 colon; SNB-75 CNS; SNB-19 CNS; U251 CNS; PC-3 prostate; SK-MEL-5 melanoma; UACC-62 melanoma; LOX IMVI melanoma; SK-MEL-28 melanoma; SK-MEL-2 melanoma; EKVX NSCLC; SN12C renal; UO-31 renal; ACHN renal; CAKI-1 renal; CCRF-CEM leukemia; MOLT-4 leukemia; SR leukemia; TK-10 renal; A498 renal.
What all share (assay): NCI-60 one-dose screen, 48 h (100 = growth as untreated, 0 = no growth, -100 = all killed)
Settings in all cases: 10 µM unless noted

This is part of a sample that, as a whole, favours compounds with a hit. Of some 83,000 tested, about 20% had one in any assay.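 Assay: single dose, 48 h. Readout: percent growth (0 = no net growth; negative = cell death). Active: <10.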 Values without a mark were called inactive. Activity calls are given as the source filed them.

In the case of `COc1ccc(-c2oc3cc(O)c(OC)c(O)c3c(=O)c2OC)cc1O`, the growth is 46.2% in the assay with HT29 colon; 16.4% in the assay with SNB-75 CNS; 30.9% with SNB-19 CNS; 14% in the assay on U251 CNS; 15.5% in the assay with PC-3 prostate; 8.22% (active) in the assay on SK-MEL-5 melanoma. Moreover, the growth is 36% in the assay on UACC-62 melanoma; 15.8% with LOX IMVI melanoma; 60.6% in the assay with SK-MEL-28 melanoma; 45.6% in the assay with SK-MEL-2 melanoma; 83.8% with EKVX NSCLC; 37.3% in the assay on SN12C renal. Besides, the growth is 35.5% in the assay with UO-31 renal; 37.5% in the assay on ACHN renal; 72.2% in the assay with CAKI-1 renal; -4.31% (active) in the assay on CCRF-CEM leukemia; 14.4% in the assay on MOLT-4 leukemia; 7.87% (active) in the assay with SR leukemia.
Take `CCN(CC)c1ccc(C(O)C2=CC(=O)c3ccccc3C2=O)cc1` (stereo unspecified): the growth is 9.6% (active) with HT29 colon; 24.9% in the assay with SNB-75 CNS; 15.3% with SNB-19 CNS; -80.9% (active) in the assay on U251 CNS; -2.59% (active) in the assay with PC-3 prostate; -38% (active) in the assay with SK-MEL-5 melanoma. For the same compound, the growth with UACC-62 melanoma is -45.3% (active); in the assay on LOX IMVI melanoma, -51.8% (active); in the assay on SK-MEL-28 melanoma it was -23.1% (active); with SK-MEL-2 melanoma, -27.9% (active); in the assay on SN12C renal it was -28.1% (active); in the assay on UO-31 renal it was 22.7%. For the same compound, the growth in the assay on TK-10 renal is -31.4% (active); in the assay with ACHN renal it was -58.8% (active); with A498 renal, 6.3% (active); in the assay on MOLT-4 leukemia it was 7.92% (active); in the assay with SR leukemia, -5.59% (active).
`CC(C)(C)c1cc(O)c(O)c(C(C)(C)C)c1`: the growth in the assay with HT29 colon is 53.9%; with SNB-75 CNS, 60.8%; with SNB-19 CNS, 56.9%; with U251 CNS it was 36%; in the assay on PC-3 prostate, 39.3%; in the assay on SK-MEL-5 melanoma, 70.4%. The growth was 33% in the assay with UACC-62 melanoma; 47.3% in the assay on LOX IMVI melanoma; 74.9% with SK-MEL-28 melanoma; 76.6% in the assay with SK-MEL-2 melanoma; 60.3% in the assay on SN12C renal; 27.3% in the assay with UO-31 renal. In addition, the growth with TK-10 renal was 35.8%; with ACHN renal it was 18.3%; in the assay with A498 renal, 60.6%; with MOLT-4 leukemia it was 6.61% (active); in the assay on SR leukemia it was 11.2%.
Consider `N#CCCN(CCO)c1ccccc1`, for which the growth is 93.7% in the assay on HT29 colon; 100% in the assay with SNB-75 CNS; 101% in the assay with SNB-19 CNS; 101% with U251 CNS; 86.7% in the assay on PC-3 prostate; 99.9% with SK-MEL-5 melanoma. Further, the growth in the assay on UACC-62 melanoma is 103%; with LOX IMVI melanoma, 107%; in the assay with SK-MEL-28 melanoma, 108%; in the assay on SK-MEL-2 melanoma it was 101%; with SN12C renal, 97.6%; in the assay on UO-31 renal, 89.5%. The growth with TK-10 renal was 93.7%; in the assay with ACHN renal it was 106%; in the assay with A498 renal, 96.4%; in the assay with MOLT-4 leukemia, 90%.
Turning to `COc1ccc(-c2noc(N)c2-c2cc(OC)c3c(c2)OCO3)cc1`, the growth was 7.22% (active) in the assay with HT29 colon; 3.98% (active) with SNB-75 CNS; 53.5% in the assay on SNB-19 CNS; 10.7% in the assay with U251 CNS; 31.1% with PC-3 prostate; 21.2% with SK-MEL-5 melanoma. The growth is 44.1% with UACC-62 melanoma; 29.7% in the assay on LOX IMVI melanoma; 51.8% with SK-MEL-28 melanoma; -1.35% (active) in the assay on SK-MEL-2 melanoma; 35.8% with SN12C renal; 52.2% in the assay on UO-31 renal. The growth in the assay on TK-10 renal was 39%; in the assay with ACHN renal, 40.8%; in the assay on CAKI-1 renal, 32.7%; in the assay with CCRF-CEM leukemia, 5.26% (active); in the assay with MOLT-4 leukemia it was 18.4%; with SR leukemia, -25.8% (active).
Take `O=C(OCCBr)c1ccc(Cl)c([N+](=O)[O-])c1`: the growth in the assay on HT29 colon was 45.4%; in the assay with SNB-75 CNS, 104%; in the assay on SNB-19 CNS, 38.9%; in the assay with U251 CNS it was -31.7% (active); with PC-3 prostate, 70%; in the assay on SK-MEL-5 melanoma, 113%. Also, the growth with UACC-62 melanoma was 104%; with LOX IMVI melanoma, 91.1%; in the assay on SK-MEL-28 melanoma, 60%; with SK-MEL-2 melanoma, 94.1%; with SN12C renal it was 102%; in the assay on UO-31 renal it was 88.9%. Moreover, the growth with TK-10 renal is 106%; with ACHN renal, 104%; with A498 renal, 97.6%; with MOLT-4 leukemia, 83.7%; with SR leukemia, 86.5%.
Take `Clc1ccc(-n2cnc3c(Cl)ncnc32)cc1Cl`: the growth is 74.8% in the assay on HT29 colon; 99.5% in the assay with SNB-75 CNS; 91.5% in the assay on SNB-19 CNS; 78.2% in the assay with U251 CNS; 110% in the assay on PC-3 prostate; 103% in the assay with SK-MEL-5 melanoma. Further, the growth is 85.4% in the assay with UACC-62 melanoma; 36.6% with LOX IMVI melanoma; 64.1% with SK-MEL-28 melanoma; 89.7% in the assay with SK-MEL-2 melanoma; 88.5% in the assay with EKVX NSCLC; 100% with SN12C renal. In addition, the growth was 114% in the assay on UO-31 renal; 89.3% in the assay on TK-10 renal; 95.7% in the assay with ACHN renal; 28.4% in the assay with CAKI-1 renal; 82.6% with MOLT-4 leukemia; 19.5% in the assay with SR leukemia.
Turning to `CCC(C)CC(C)C(=O)c1c(O)ccn(O)c1=O` (stereo unspecified), the growth was 97.3% in the assay on HT29 colon; 49.3% with SNB-75 CNS; 18.6% in the assay with SNB-19 CNS; 11.1% with U251 CNS; 24.5% in the assay on PC-3 prostate; 25.3% in the assay on SK-MEL-5 melanoma. Also, the growth with UACC-62 melanoma is 3.01% (active); in the assay with LOX IMVI melanoma, 6.78% (active); with SK-MEL-28 melanoma, 29%; with SK-MEL-2 melanoma it was 41.9%; in the assay on SN12C renal, 21.2%; in the assay with UO-31 renal it was 6.43% (active). Further, the growth was 83.7% with TK-10 renal; 16.6% in the assay with ACHN renal; 40.3% in the assay with CAKI-1 renal; 115% in the assay on A498 renal; 15.8% with CCRF-CEM leukemia; 9.61% (active) with MOLT-4 leukemia. The growth with SR leukemia was 22.9%.
For the compound `Cc1ccc2c(c1)C(=O)/C(=C/c1ncc([N+](=O)[O-])n1C)O2`, the growth in the assay on HT29 colon is -19.8% (active); with SNB-75 CNS it was 73.8%; in the assay with SNB-19 CNS, 11.8%; in the assay on U251 CNS, -19% (active); in the assay on PC-3 prostate, -2.93% (active); with SK-MEL-5 melanoma, -38.5% (active). In addition, the growth in the assay with UACC-62 melanoma is -13% (active); with LOX IMVI melanoma, -3.36% (active); in the assay on SK-MEL-28 melanoma it was -17.2% (active); with SK-MEL-2 melanoma, -57.8% (active); with SN12C renal, -15.3% (active); in the assay on UO-31 renal, -39.7% (active). The growth with TK-10 renal is -29.8% (active); in the assay with ACHN renal, 5.3% (active); with CAKI-1 renal it was -32.1% (active); in the assay with A498 renal, 76.4%; in the assay on CCRF-CEM leukemia, 0.686% (active); in the assay on MOLT-4 leukemia, -2.13% (active). For the same compound, the growth in the assay with SR leukemia is 11%.
Consider `O=C(/C=C/c1ccccc1)CC(c1ccccc1)N1CCOCC1` (stereo unspecified), for which the growth with HT29 colon was -39.3% (active); with SNB-75 CNS it was 105%; with SNB-19 CNS, 71.8%; in the assay with U251 CNS it was 0.707% (active); with PC-3 prostate it was 89%; with SK-MEL-5 melanoma, 98.9%. In addition, the growth was 85.4% with UACC-62 melanoma; -92% (active) in the assay on LOX IMVI melanoma; 107% with SK-MEL-28 melanoma; -24.5% (active) in the assay on SK-MEL-2 melanoma; 117% with EKVX NSCLC; 94.5% in the assay with SN12C renal. Also, the growth in the assay on UO-31 renal was 61.3%; in the assay with TK-10 renal, 77%; in the assay on ACHN renal, 87.8%; in the assay on CAKI-1 renal it was 103%; in the assay on MOLT-4 leukemia it was 78.4%; in the assay on SR leukemia, -7.57% (active).
Consider `O=c1ccn(C2CCCO2)c(=O)[nH]1` (stereo unspecified), for which the growth in the assay on HT29 colon was 98.3%; in the assay on SNB-75 CNS, 91.9%; in the assay with SNB-19 CNS, 109%; in the assay on U251 CNS, 97.2%; in the assay on PC-3 prostate it was 105%; with SK-MEL-5 melanoma, 111%. Moreover, the growth is 109% in the assay with UACC-62 melanoma; 107% in the assay on LOX IMVI melanoma; 108% in the assay with SK-MEL-28 melanoma; 124% with SK-MEL-2 melanoma; 107% in the assay on EKVX NSCLC; 109% in the assay on SN12C renal. Also, the growth in the assay with UO-31 renal is 95.4%; in the assay with TK-10 renal it was 120%; with ACHN renal, 98.7%; in the assay with CAKI-1 renal it was 110%; with CCRF-CEM leukemia, 97%; in the assay with MOLT-4 leukemia it was 97.7%. Also, the growth with SR leukemia was 114%.

These data come from PubChem BioAssay (NCI).
